Here are results for six compounds from PubChem BioAssay (Tox21).

Experiment [1] has as its target Thyrotropin receptor (Homo sapiens) (UniProt P16473). The experiment can be described thus: qHTS assay to identify small molecule antagonists of the thyroid stimulating hormone receptor (TSHR) signaling pathway (AID 1259385; calls by dose curve; also: nearly all actives have a fitted effect of over 20% in size). An outline of the steps:
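TSHR-HEK293 cells (800/well) plated 18 h, then compounds with Ro20-1724 and TSH at 1.5 ng/mL final, 30 min at room temperature. cAMP quantified by HTRF (cAMP-d2/anti-cAMP-cryptate, 1 h); 15 concentrations in triplicate.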

A short description of experiment [2]: qHTS assay to identify small molecule agonists of the estrogen receptor alpha (ER-alpha) signaling pathway in the presence of an antagonist - cell viability counter screen (AID 1259386).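 Also: series mostly up to about 92 µM; cells exposed to compounds for 22 h at 37 °C before the viability read; nearly all actives have a fitted effect of over 30% in size.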 Summed up: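 Cytotoxicity was measured in parallel with the ERE-luciferase agonist screen, in the same wells. The cells were VM7Luc4E2, which endogenously express ER-alpha, and treatment was with compounds plus 10.0nM ICI-182,780 for 22hr.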

The target of experiment [3] is Progesterone receptor (Homo sapiens) (UniProt P06401). The experiment can be described thus: qHTS assay to identify small molecule agonists of the progesterone receptor (PR) signaling pathway (AID 1346784; calls by dose curve; also: nearly all actives have a fitted effect of over 30% in size). Summed up: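 PR-UAS-bla HEK 293T cells carrying a UAS-driven beta-lactamase reporter were seeded in medium with 2% charcoal-stripped FBS, preincubated 6 hr at 37C, then exposed to compounds in DMSO for 16 hr; agonism was read by LiveBLAzer B/G FRET fluorescence.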
A general note: qHTS replaces the single test concentration by a dilution series.

For experiment [4] the target is unchanged. The experiment can be described thus: qHTS assay to identify small molecule antagonists of the progesterone receptor (PR) signaling pathway (AID 1346795; active = well fitted inhibition curve with a large enough effect in the signal ratio in the repeat runs, not every such curve was filed as active; the % refers to the signal ratio; also: potency is read from the fitted curve at half-maximal effect). Summed up:
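PR-UAS-bla HEK293T cells carrying a UAS-driven beta-lactamase reporter were plated in medium with 2% charcoal-stripped FBS and rested 6 hr at 37C. Compounds were added with 1 nM R5020 (final) for 16 hr, then FRET substrate loaded 2 hr at room temperature.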

Experiment [5] can be described thus: qHTS assay to identify small molecule antagonists of the TGF-beta/Smad signaling pathway - cell viability counter screen (AID 1346824). Also: nearly all actives have a fitted effect of over 50% in size. Summed up:
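SBE-bla HEK 293T cells, incubated overnight, then compound plus 0.25 ng/mL TGF-beta1 (stock added) for 5 hr at 37 C. Viability was read in the same wells by CellTiter-Glo luminescence after 30 min at room temperature.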

A short description of experiment [6]: qHTS assay to identify small molecule agonists of the TGF-beta/Smad signaling pathway - cell viability counter screen (AID 1346829). Also: top concentration of the series differs between compounds; nearly all actives have a fitted effect of over 45% in size. Summed up: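 Tox21 qHTS format: SBE-bla HEK 293T cells treated with DMSO-dissolved compounds for 5 hr; CellTiter-Glo luminescence after 30 min at room temperature.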
Experiment [7] can be described thus: qHTS assay to identify small molecule agonists of the TGF-beta/Smad signaling pathway (AID 1346859; active = well fitted activation curve with a large enough effect in the signal ratio in the repeat runs, not every such curve was filed as active; the % refers to the signal ratio; also: series mostly up to about 77 µM). An outline of the steps:
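HEK 293T cells stably carrying a beta-lactamase reporter driven by the Smad binding element were seeded overnight, exposed to DMSO-dissolved compounds for 5 hr at 37 C, 5% CO2, then loaded with FRET substrate for 2 hr at room temperature.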

A short description of experiment [8]: Human pregnane X receptor (PXR) small molecule agonists, qHTS cell viability counter screen (AID 1346977). Also: nearly all actives have a fitted effect of over 50% in size. Also: potency is read from the fitted curve at half-maximal effect. An outline of the steps: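 PXR-Luc HepG2 cells in medium with 5% charcoal-stripped FBS were pre-incubated 5hr, then exposed to compounds for 24hr at 37C. Viability was read in the same wells by CellTiter-Fluor fluorescence, reagent added after 23hr with a 1hr incubation.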

Experiment [9] in a line: Caspase-3/7 induction in HepG2 cells by small molecules, qHTS assay (AID 1346978). Also: nearly all actives have a fitted effect of over 15% in size. Also: potency is read from the fitted curve at half-maximal effect. An outline of the steps:
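Wild-type HepG2 cells, 2,000/well, settled 5 hr at 37 C and 5% CO2, then compound-treated for 17 hr; caspase-3/7 activity read by luminescent Caspase-Glo 3/7 after 30 min at room temperature.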

A short description of experiment [10]: Caspase-3/7 induction in CHO-K1 cells by small molecules, qHTS cell viability counter screen (AID 1346979). Also: nearly all actives have a fitted effect of over 35% in size. Also: potency is read from the fitted curve at half-maximal effect. Summed up: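 Wild-type CHO-K1 cells were seeded at 1,500 per well, rested 5hr at 37 C, then exposed to compounds in DMSO. After 16hr, CellTiter-Fluor reagent was added and fluorescence read 1hr later as the viability measure.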
Experiment [11] in a line: Caspase-3/7 induction in CHO-K1 cells by small molecules, qHTS assay (AID 1346980). Also: nearly all actives have a fitted effect of over 15% in size. Also: potency is read from the fitted curve at half-maximal effect. An outline of the steps:
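Wild-type CHO-K1 cells exposed to compounds for 17hr at 37 C, 5% CO2. Caspase-3/7 activity then measured by Caspase-Glo 3/7 luminescence after 30min at room temperature.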

A short description of experiment [12]: Caspase-3/7 induction in HepG2 cells by small molecules, qHTS cell viability counter screen (AID 1346981). Also: series mostly up to about 92 µM; nearly all actives have a fitted effect of over 30% in size. An outline of the steps: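 Cell viability is measured as a cytotoxicity counter screen alongside the Caspase-Glo 3/7 readout in identical wells. Wild-type HepG2 cells are treated with test compounds for 16 hr at 37 C before CellTiter-Fluor addition and a 1-hr incubation.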

Experiment [13] addresses Nuclear receptor subfamily 1 group I member 2 (Homo sapiens) (UniProt O75469). Nature of the experiment: Human pregnane X receptor (PXR) small molecule agonists, qHTS assay (AID 1346982). Also: nearly all actives have a fitted effect of over 35% in size. Also: potency is read from the fitted curve at half-maximal effect. An outline of the steps: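 Cells: HepG2 stably carrying PXR-Luc. Medium held 5% charcoal-stripped FBS. Compounds in DMSO added after 5 hr plating, incubated 24 hr, then luminescence quantified with ONE-Glo.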

Experiment [14] addresses Nuclear receptor subfamily 1 group I member 2 (Rattus norvegicus) (UniProt Q9R1A7). The experiment can be described thus: Rat pregnane X receptor (rPXR) activation by small molecules, qHTS assay (AID 1346983). Also: nearly all actives have a fitted effect of over 20% in size. The note with it: rPXR luciferase reporter cells, One-Glo luminescence, 24 h; max activation: hits give high values. Summed up: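 Cell-based rPXR activation assay: rPXR cells, 2,000 per well, rested 5hr at 37 C, then exposed to compounds in DMSO for 24 hr at 37 C. Luciferase activity read by One-Glo luminescence after 30 min at room temperature.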

The target of experiment [15] is Nuclear receptor subfamily 1 group I member 2 (Homo sapiens) (UniProt O75469). Nature of the experiment: CYP3A4 induction through human pregnane X receptor (PXR) by small molecules, qHTS assay (AID 1346984). Also: nearly all actives have a fitted effect of over 40% in size. An outline of the steps:
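Quantitative HTS in DPX-2 cells, i.e. HepG2 transfected with PXR response element and CYP3A4-promoter luciferase. Compounds in DMSO incubated 24hr at 37C; then P450-Glo CYP3A4 substrate, 3uM final, 3hr; One-Glo luminescence.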

For experiment [16] the target is unchanged. The experiment can be described thus: Human pregnane X receptor (PXR) activation by small molecules, qHTS assay (AID 1346985). Also: nearly all actives have a fitted effect of over 40% in size. Summed up:
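DPX-2 cells (HepG2 co-transfected with a PXR response element and a CYP3A4-promoter luciferase construct) were seeded at 2,000 per well, rested 5 hr at 37C, then exposed to DMSO-dissolved compounds for 24 hr. Activation was read as luciferase luminescence.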

Experiment [17] can be described thus: qHTS assay to identify small molecule antagonists of the progesterone receptor (PR) signaling pathway - cell viability counter screen (AID 1346798). Also: series mostly up to about 92 µM; nearly all actives have a fitted effect of over 50% in size. Summed up:
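PR-UAS-bla HEK293T cells in medium with 2% charcoal-stripped FBS were treated with compounds plus R5020 for 16 hr at 37C. Cell viability was then read by CellTiter-Glo luminescence after 30 min at room temperature in the same wells.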

Experiment [18] deals with Thyrotropin-releasing hormone receptor (Homo sapiens) (UniProt P34981). The experiment can be described thus: qHTS assay to identify small molecule antagonists of the thyrotropin-releasing hormone receptor (TRHR) signaling pathway (AID 1346877; active = well fitted inhibition curve with a large enough effect in the repeat runs, not every such curve was filed as active; also: series mostly up to about 51 µM). An outline of the steps: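 Antagonism is measured as suppression of the calcium response to 1 nM TRH in TRHR-HEK293 cells that have been dye-loaded for 2 h at 37 °C after overnight plating. Each compound is tested at 15 concentrations in triplicate.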

The target is the same in experiment [19]. Nature of the experiment: qHTS assay to identify small molecule agonists of the thyrotropin-releasing hormone receptor (TRHR) signaling pathway (AID 1346891; calls by dose curve; also: series mostly up to about 58 µM). An outline of the steps: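 TRHR-expressing HEK293 cells were plated 18 h at 37 °C/5% CO2, loaded with calcium dye 2 h at 37 °C, then given compound in DMSO; fluorescence was read kinetically for 3 min at 1 s intervals.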

Experiment [20] can be described thus: qHTS assay to identify small molecule agonists of the progesterone receptor (PR) signaling pathway - cell viability counter screen (AID 1346799; calls by dose curve; also: nearly all actives have a fitted effect of over 45% in size). Summed up: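 PR-UAS-bla HEK293T cells, 3,000 per well in medium with 2% charcoal-stripped FBS, were preincubated 6 hr at 37C, then exposed to compounds for 16 hr; viability was read as CellTiter-Glo luminescence after 30 min at room temperature.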

Values joined by “and” are separate entries in the source; they are usually repeats but may differ in a detail not shown here. Identical values can stand only once. Unmarked numbers belong to inactive results. Records with an inconclusive call do not appear. Active and inactive are the calls of the source. Unless noted, calls follow the shape of the dose curve; as a rule, active = well fitted curve in the direction sought with a large enough effect in the repeat runs; inconclusive = weak or mixed curves; inactive = no such curve, though single readings can be large; an effect the other way counts as inactive or inconclusive.
% is scaled to controls: 0 for no effect and ±100 for the full control effect.

Progesterone receptor (Homo sapiens), sequence (P06401 whole entry, looked up): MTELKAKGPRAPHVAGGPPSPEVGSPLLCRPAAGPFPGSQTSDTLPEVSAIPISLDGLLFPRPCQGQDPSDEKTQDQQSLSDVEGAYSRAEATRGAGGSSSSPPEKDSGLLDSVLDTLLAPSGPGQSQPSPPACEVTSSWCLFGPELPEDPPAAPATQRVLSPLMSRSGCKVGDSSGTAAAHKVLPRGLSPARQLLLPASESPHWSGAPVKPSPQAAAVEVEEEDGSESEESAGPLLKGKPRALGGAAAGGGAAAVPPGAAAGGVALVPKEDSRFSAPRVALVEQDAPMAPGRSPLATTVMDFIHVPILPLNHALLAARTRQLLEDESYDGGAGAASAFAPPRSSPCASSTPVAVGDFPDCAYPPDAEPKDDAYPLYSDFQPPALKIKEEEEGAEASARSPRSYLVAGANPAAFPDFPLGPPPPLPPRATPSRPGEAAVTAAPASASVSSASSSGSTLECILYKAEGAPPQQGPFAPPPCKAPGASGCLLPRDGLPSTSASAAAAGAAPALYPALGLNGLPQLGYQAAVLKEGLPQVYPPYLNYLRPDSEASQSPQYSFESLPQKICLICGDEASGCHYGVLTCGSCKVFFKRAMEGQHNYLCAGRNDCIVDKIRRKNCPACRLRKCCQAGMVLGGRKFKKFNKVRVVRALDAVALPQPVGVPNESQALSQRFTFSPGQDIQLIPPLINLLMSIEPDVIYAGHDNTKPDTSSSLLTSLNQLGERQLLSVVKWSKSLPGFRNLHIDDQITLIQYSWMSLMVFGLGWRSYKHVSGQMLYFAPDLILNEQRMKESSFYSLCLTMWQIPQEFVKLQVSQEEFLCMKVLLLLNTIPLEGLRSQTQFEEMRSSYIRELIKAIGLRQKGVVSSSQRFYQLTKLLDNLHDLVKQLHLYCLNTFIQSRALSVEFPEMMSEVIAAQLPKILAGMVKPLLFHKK
Thyrotropin-releasing hormone receptor (Homo sapiens), sequence (P34981 whole entry, looked up): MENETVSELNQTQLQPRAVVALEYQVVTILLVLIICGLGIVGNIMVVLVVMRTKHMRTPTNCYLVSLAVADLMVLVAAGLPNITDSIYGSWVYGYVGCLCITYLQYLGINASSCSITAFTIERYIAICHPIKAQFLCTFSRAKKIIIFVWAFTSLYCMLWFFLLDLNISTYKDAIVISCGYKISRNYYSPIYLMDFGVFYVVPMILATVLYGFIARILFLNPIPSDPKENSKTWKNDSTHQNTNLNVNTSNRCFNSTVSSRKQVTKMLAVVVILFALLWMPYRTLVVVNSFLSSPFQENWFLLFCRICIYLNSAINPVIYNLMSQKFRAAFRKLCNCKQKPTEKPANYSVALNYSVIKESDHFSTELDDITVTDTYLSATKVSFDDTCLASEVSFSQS
Nuclear receptor subfamily 1 group I member 2 (Homo sapiens), sequence (O75469 whole entry, looked up): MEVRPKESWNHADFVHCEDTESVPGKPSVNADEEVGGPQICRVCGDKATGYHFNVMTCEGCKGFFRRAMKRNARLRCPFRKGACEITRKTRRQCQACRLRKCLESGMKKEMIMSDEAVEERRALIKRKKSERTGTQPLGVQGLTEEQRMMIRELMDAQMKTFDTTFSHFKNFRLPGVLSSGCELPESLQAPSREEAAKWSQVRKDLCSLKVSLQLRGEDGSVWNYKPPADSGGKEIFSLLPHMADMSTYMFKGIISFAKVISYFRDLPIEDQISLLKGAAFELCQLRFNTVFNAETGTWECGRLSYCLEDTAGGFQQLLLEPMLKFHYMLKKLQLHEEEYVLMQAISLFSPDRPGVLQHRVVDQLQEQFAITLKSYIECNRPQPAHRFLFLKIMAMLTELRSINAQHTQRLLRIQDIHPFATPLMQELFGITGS
Thyrotropin receptor (Homo sapiens), sequence (P16473 whole entry, looked up): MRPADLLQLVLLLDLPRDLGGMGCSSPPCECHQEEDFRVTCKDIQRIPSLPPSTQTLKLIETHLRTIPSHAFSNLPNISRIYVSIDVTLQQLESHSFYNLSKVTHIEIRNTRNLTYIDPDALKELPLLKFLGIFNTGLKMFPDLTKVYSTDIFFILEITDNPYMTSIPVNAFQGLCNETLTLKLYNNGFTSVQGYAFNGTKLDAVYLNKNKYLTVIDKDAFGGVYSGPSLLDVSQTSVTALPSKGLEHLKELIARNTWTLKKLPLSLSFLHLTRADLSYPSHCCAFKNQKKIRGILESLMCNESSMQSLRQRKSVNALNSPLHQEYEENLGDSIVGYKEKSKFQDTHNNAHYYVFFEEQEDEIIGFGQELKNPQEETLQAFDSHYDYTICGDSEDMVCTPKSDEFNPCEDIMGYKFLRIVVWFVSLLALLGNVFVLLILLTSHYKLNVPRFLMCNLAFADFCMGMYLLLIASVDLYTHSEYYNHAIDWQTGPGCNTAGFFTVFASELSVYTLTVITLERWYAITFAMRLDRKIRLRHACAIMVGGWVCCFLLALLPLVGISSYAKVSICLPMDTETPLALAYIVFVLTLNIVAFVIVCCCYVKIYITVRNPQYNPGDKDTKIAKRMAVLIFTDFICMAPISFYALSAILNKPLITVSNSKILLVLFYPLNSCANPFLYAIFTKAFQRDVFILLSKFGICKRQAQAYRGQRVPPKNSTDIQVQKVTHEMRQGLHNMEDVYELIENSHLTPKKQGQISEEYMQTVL
Nuclear receptor subfamily 1 group I member 2 (Rattus norvegicus), sequence (Q9R1A7 whole entry, looked up): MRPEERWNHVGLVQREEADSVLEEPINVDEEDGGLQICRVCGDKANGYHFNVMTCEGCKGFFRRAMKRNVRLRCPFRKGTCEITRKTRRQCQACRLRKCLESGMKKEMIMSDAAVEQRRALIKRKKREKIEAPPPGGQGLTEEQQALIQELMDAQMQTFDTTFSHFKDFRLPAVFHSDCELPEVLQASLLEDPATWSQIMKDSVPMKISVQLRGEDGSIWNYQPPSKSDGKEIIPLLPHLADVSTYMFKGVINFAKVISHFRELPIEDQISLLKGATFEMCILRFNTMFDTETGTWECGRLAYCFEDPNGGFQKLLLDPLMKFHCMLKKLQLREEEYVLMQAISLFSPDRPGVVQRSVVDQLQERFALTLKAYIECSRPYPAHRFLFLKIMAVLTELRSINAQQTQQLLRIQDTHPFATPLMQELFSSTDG

Consider `CC(=O)OCC(=O)NCCCOc1cccc(CN2CCCCC2)c1`, for which the Potency result in [1], in experiment [2], in [3], in experiment [4], in experiment [5] and in experiment [6] was “inactive” in each case. Moreover, the Potency result in experiment [7], in experiment [8], in [9], in experiment [10], in experiment [11] and in [12] was “inactive” each time. For the same compound, the Potency result in [13], in [15] and in [16] was “inactive” each time. Also, the max activation in experiment [14] is -1.53%.

Turning to `O=C(O)c1ccc(OCCCOc2ccc(C(=O)O)cc2)cc1`, the Potency entry in experiment [1], in experiment [2], in experiment [3], in experiment [4], in experiment [17] and in [6] was “inactive” in each case. Also, the Potency entry in experiment [7], in experiment [19], in experiment [8], in experiment [9], in [10] and in [12] was “inactive” in each case. Besides, the Potency entry in [13], in [15] and in [16] was “inactive” each time. In addition, the result in experiment [18] was inactive. In addition, the max activation in experiment [14] was -2.11%.

As to `CNC(=O)c1cnn(-c2nc(N)c3ncn([C@@H]4O[C@H](CO)[C@@H](O)[C@H]4O)c3n2)c1`, the Potency result in [1], in [2], in experiment [3], in experiment [4], in [20] and in experiment [6] was “inactive” throughout. Moreover, the Potency entry in experiment [7], in [19], in experiment [8], in experiment [9], in experiment [10] and in [12] was “inactive” in each case. The Potency result in experiment [13] is “inactive”. In addition, the result in [18] was inactive.

As for `CC1(C)[C@@H](OC(=O)CCC(=O)O)CC[C@]2(C)[C@H]3C(=O)C=C4[C@@H]5C[C@@](C)(C(=O)O)CC[C@]5(C)CC[C@@]4(C)[C@]3(C)CC[C@@H]12`, the Potency result in [1], in experiment [2], in experiment [3], in experiment [4], in experiment [20] and in [5] was “inactive” each time. In addition, the Potency entry in experiment [7], in experiment [19], in experiment [8], in experiment [9], in experiment [10] and in experiment [12] was “inactive” throughout. The outcome in experiment [18] was inactive. Also, the max activation in [14] was -0.478%.

In the case of `COC(=O)[C@H]1[C@H]2C[C@@H]3c4[nH]c5cc(OC)ccc5c4CCN3C[C@H]2C[C@@H](OC(=O)/C=C/c2ccc(O)c(OC)c2)[C@@H]1OC`, the Potency result in experiment [1], in [2], in experiment [3], in experiment [4], in experiment [5] and in experiment [6] was “inactive” each time. Also, the Potency entry in [19], in experiment [9] and in experiment [11] was “inactive” in each case. For the same compound, in experiment [18], the result was inactive. Also, the figures for the Potency in experiment [8], in experiment [10] and in experiment [13] were 23.7 µM (active), 26.6 µM (active) and 11.9 µM (active), respectively.

As to `C[C@]12CC[C@@H]3c4ccc(O)cc4CC[C@H]3[C@@H]1CC[C@@H]2OC(=O)CCC1CCCC1`, the Potency result in experiment [1], in experiment [2], in experiment [3], in experiment [5], in experiment [7] and in experiment [19] was “inactive” throughout. In addition, the Potency entry in [8], in experiment [12] and in [15] was “inactive” each time. Further, the Potency in [4] is 386 nM (active); in [9], 61.1 µM (active); in experiment [10], 54.5 µM (active) and 29.8 µM (active); in experiment [11] it was 43.3 µM (active); in experiment [13], 21.7 µM (active) and 23.7 µM (active). In addition, the compound was classed as inactive in [18]. The max activation in [14] was 4.34% and -0.252%.
